Compounds with a hit are over-represented: about 2.8% of the library has one in this group of screens.
N-glyco inh = blocks N-linked glycosylation in D54 reporter cells | D54 ERlucT glycosylation luciferase reporter, 24 h; percent of 100 nM tunicamycin response | reporter increase, % at 12.5 µM | 360,000 tested, 0.23% active | AID 588692;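 active means mean luciferase reporter signal, scaled so untreated is 0 and the glycosylation-blocking control 100, at or above a set limit in every replicate; inconclusive means mean reaches the limit but not every replicate does; inactive means mean below the limit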;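 further: luciferase carries N-glycosylation sites so blocking glycosylation raises the light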
Shn3 3UTR inh = Schnurri-3 reporter inhibition in Clone20 osteoblasts | Clone20 osteoblast Shn3 3'UTR firefly luciferase, 24 h | inhibition, % at 12.5 µM | 360,000 tested, 0.52% active | AID 588674;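 active means mean inhibition of at least 75% with every replicate also reaching 75%; inconclusive means mean inhibition at least 75% but some replicate below; inactive means mean inhibition below 75%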
EBV LMP1 NFkB = inhibitors of Epstein-Barr LMP1-induced NF-kappaB reporter; LMP1-induced NF-kappaB luciferase reporter cells, luminescence; inhibition, % at 12.5 µM; 350,000 tested, 0.69% active; in the data active means inhibition above about 41%; inconclusive means no clear call, values can overlap the other calls
HIV Env fusion = inhibitors of HIV Env-mediated cell fusion | AID 651610 | inhibition, % at 12.3 µM | 360,000 tested, 1.1% active | HeLa-JRFL Env/CEM21 cell fusion, luciferase;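 active means mean replicate inhibition score of at least 50 and every replicate individually at or above 50; inconclusive means only one of the two criteria met; inactive means mean below 50 and not all replicates reaching 50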
PAX8 reporter = PAX8 transcriptional activity inhibition. RMG-I TPO-luciferase reporter, SteadyGlo, 24 h. inhibition, % at 12.6 µM. 360,000 tested, 1.2% active. AID 652154;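 active means mean replicate inhibition at least 60% with every replicate also reaching 60%; inconclusive means only one of the two criteria is met; inactive means mean below 60% and not all replicates reaching 60%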;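 further: luciferase light reporting Pax8 driven TPO promoter activity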
NSD2 inh = blocks human histone methyltransferase NSD2; O96028; NSD2 peptide methylation, AlphaScreen, 120 min; inhibition, % at 12.5 µM; 310,000 tested, 0.54% active; AID 743445; in the data active means inhibition above about 50%
Target sequence (O96028 whole entry, looked up): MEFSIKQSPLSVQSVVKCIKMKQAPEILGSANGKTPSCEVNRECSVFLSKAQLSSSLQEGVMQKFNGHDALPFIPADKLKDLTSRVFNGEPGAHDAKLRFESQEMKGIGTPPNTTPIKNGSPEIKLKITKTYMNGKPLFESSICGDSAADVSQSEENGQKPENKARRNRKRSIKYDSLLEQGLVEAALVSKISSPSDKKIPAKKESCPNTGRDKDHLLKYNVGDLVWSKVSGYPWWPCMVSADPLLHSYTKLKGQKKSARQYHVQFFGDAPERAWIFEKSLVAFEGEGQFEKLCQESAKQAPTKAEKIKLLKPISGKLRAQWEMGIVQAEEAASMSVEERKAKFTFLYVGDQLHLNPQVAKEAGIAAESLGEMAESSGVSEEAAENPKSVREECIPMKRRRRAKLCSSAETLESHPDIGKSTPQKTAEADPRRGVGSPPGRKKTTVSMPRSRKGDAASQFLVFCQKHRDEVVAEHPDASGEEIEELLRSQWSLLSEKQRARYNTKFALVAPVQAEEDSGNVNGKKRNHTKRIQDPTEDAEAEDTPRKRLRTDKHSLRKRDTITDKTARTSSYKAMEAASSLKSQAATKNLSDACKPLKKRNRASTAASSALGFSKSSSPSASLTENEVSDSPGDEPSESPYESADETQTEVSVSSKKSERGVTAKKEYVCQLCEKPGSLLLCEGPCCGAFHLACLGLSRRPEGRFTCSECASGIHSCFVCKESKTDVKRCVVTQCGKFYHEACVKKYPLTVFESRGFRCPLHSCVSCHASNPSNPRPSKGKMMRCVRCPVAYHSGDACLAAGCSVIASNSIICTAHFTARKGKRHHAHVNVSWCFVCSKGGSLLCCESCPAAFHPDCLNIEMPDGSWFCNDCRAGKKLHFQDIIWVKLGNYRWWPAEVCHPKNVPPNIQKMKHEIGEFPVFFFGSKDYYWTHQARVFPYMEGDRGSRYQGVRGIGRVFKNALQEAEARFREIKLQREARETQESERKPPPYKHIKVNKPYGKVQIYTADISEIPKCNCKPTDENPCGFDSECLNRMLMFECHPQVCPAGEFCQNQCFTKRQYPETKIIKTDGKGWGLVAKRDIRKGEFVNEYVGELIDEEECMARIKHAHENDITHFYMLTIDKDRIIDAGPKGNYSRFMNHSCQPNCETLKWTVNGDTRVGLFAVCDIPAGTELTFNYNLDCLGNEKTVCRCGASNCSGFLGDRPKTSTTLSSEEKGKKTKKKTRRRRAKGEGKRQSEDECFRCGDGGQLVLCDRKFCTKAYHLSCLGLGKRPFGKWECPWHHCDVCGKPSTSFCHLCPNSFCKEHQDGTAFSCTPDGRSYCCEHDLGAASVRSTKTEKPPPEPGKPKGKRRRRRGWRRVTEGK
Alpha artifact = counter-screen for NSD2 inhibitors: AlphaScreen artifacts. shares compounds with NSD2 inh. AlphaScreen artifact counterscreen, preloaded methylated H4 peptide. AC35, µM (doses to about 10 µM). 1,500 tested, 9.4% active. AID 1053174; call rule not given here
Of the large screens only hits and unclear results are named; the others gave an inactive call (follow-up assays come after a bar, where shown).

COc1ccc(S(=O)(=O)Nc2cccc3c2O[C@@H](CN(C)C(=O)Nc2ccccc2)[C@H](C)CN([C@H](C)CO)C3=O)cc1	none (no result: N-glyco inh, Shn3 3UTR inh, EBV LMP1 NFkB, NSD2 inh)
O=C(c1cccc(Cl)c1)N1CCC(=O)N(C(COCc2ccccc2)Cc2ccccc2)CC1 (stereo not drawn)	none (no result: NSD2 inh)
CNCCCOc1cccc(Oc2ccccc2)c1	NSD2 inh 126.8 | Alpha artifact inactive
CCc1ccc(-n2cccc2/C=C2/C(=N)N3C(=NC2=O)SN=C3S(C)(=O)=O)cc1	NSD2 inh 88.8 | Alpha artifact inactive
C/C=C/c1ccc([C@@H]2[C@H](CO)N(C(C)=O)C23CN(C(=O)c2ccncc2)C3)cc1	none (no result: N-glyco inh, Shn3 3UTR inh, EBV LMP1 NFkB, HIV Env fusion, NSD2 inh)
O=c1c2c(n3cnnc3n1-c1ccccc1)-c1ccccc1CC21CCCC1	NSD2 inh 102.0 | Alpha artifact inactive
COCC(=O)Nc1ccc2c(c1)[C@H]1C[C@@H](CC(=O)OC)O[C@H](CO)[C@H]1O2	none (no result: N-glyco inh, Shn3 3UTR inh, EBV LMP1 NFkB, HIV Env fusion, NSD2 inh)
O=C(O)COc1ccccc1/C=N/Nc1ccc(S(=O)(=O)Nc2ccc(Cl)cc2)cc1[N+](=O)[O-]	NSD2 inh 50.3 | Alpha artifact inactive
CCCCNC1=CC(=O)C(=O)c2ccccc21	PAX8 reporter inconclusive, NSD2 inh 140 | Alpha artifact inactive
O=S(=O)(c1ccc(Cl)cc1)N1CCCC(c2nc(-c3ccc(F)cc3)no2)C1 (stereo not drawn)	none (no result: NSD2 inh)
CNCCCOc1cccc(OC(C)C)c1	NSD2 inh 92.0 (no result: HIV Env fusion, PAX8 reporter) | Alpha artifact inactive
O=C(Nc1ccc2c(c1)[C@H]1C[C@@H](CC(=O)N3CCOCC3)O[C@@H](CO)[C@H]1O2)c1cccnc1	none (no result: N-glyco inh, Shn3 3UTR inh, EBV LMP1 NFkB, NSD2 inh)
Cc1cc(C)n(-c2nc(NCC(C)O)c3c4c(sc3n2)COC(C)(C)C4)n1 (stereo not drawn)	NSD2 inh 80.6 (no result: PAX8 reporter) | Alpha artifact inactive
C[C@H]1CN([C@@H](C)CO)C(=O)CCCn2nncc2CO[C@@H]1CN(C)C(=O)CCC(F)(F)F	none (no result: N-glyco inh, Shn3 3UTR inh, EBV LMP1 NFkB, HIV Env fusion, NSD2 inh)
O=C(O)Cc1sc(NC2CCCCC2)nc1-c1ccc(Cl)cc1	NSD2 inh 99.0 | Alpha artifact inactive
CCN1C(=NCCc2ccccn2)N[C@@H](c2cccc(C(F)(F)F)c2)C(C(=O)OC)=C1C	none (no result: NSD2 inh)
COc1ccc(C(C[N+](=O)[O-])c2c(C)[nH]n(-c3ccccc3)c2=O)cc1 (stereo not drawn)	NSD2 inh 92.3 | Alpha artifact inactive
CCC(C)n1ncn(-c2ccc(N3CCN(c4ccc(O)cc4)CC3)cc2)c1=O (stereo not drawn)	none
COc1ccc2c(c1)Cc1sc(NC(C)=O)nc1-2	NSD2 inh 94.5 (no result: PAX8 reporter) | Alpha artifact inactive
Cc1noc(C)c1S(=O)(=O)Nc1ccc2c(c1)CC(=O)N([C@@H](C)CO)C[C@@H](C)[C@@H](CN(C)S(=O)(=O)c1c(C)noc1C)O2	none (no result: N-glyco inh, Shn3 3UTR inh, EBV LMP1 NFkB, NSD2 inh)
C[C@@H]1CN([C@H](C)CO)C(=O)c2cc(NC(=O)Nc3cccc4ccccc34)ccc2O[C@@H](C)CCCCO[C@@H]1CN(C)C(=O)NC1CCCCC1	none (no result: N-glyco inh, Shn3 3UTR inh, EBV LMP1 NFkB, NSD2 inh)
CN(C)S(=O)(=O)c1ccc(NC(=O)CN2CCCC2c2ccc3c(c2)OCCCO3)cc1 (stereo not drawn)	none (no result: HIV Env fusion)
CC1=NOC(=O)/C1=C\c1ccc(-c2ccc(Br)cc2)o1	NSD2 inh 69 | Alpha artifact inactive
COc1ccccc1NS(=O)(=O)c1ccc(C(=O)N2CCCCCC2)cc1	HIV Env fusion inconclusive
Cc1nnc(N/N=C\c2ccc(-c3ccccc3[N+](=O)[O-])o2)n1N	NSD2 inh 93 | Alpha artifact inactive
Oc1ccc(NCc2cccc(OCc3ccc(F)cc3)c2)cc1	NSD2 inh 58.6 | Alpha artifact inactive
C=CCOc1ccc(C(=O)/C=C2/C(=O)Nc3ccccc32)cc1	none
CC[n+]1c(/C=C/Nc2ccccc2)oc2ccc(OC)cc21	none
C[C@@H]1CCCCO[C@H](CN(C)C(=O)NC2CCCCC2)[C@@H](C)CN([C@H](C)CO)C(=O)c2cc(NC(=O)Nc3ccc4c(c3)OCO4)ccc2O1	none (no result: N-glyco inh, Shn3 3UTR inh, EBV LMP1 NFkB, NSD2 inh)
O=[N+]([O-])c1ccc(Sc2ccccn2)nc1	none
COC(=O)[C@@]12C[C@@H](CC(=O)N3CCN(C(=O)c4ccco4)CC3)C(=O)N(Cc3ccc4c(c3)OCO4)C1=CCC(C)(C)C2	none (no result: N-glyco inh, Shn3 3UTR inh, EBV LMP1 NFkB)
O=C1C=C(N(CCO)Cc2ccccc2)c2ccccc2C1=O	NSD2 inh 76 (no result: HIV Env fusion, PAX8 reporter) | Alpha artifact inactive
CCOC(=O)c1cc(S(=O)(=O)Nc2ccc(OC)cc2OC)cn1C	NSD2 inh 56.2 | Alpha artifact inactive
C[C@@H]1CN([C@H](C)CO)C(=O)Cc2cc(NS(=O)(=O)c3ccc(F)cc3)ccc2O[C@@H]1CN(C)Cc1ccc(C(F)(F)F)cc1	none (no result: N-glyco inh, Shn3 3UTR inh, EBV LMP1 NFkB, NSD2 inh)
COc1ccc(-c2ncncc2-c2ccccc2)c(O)c1	NSD2 inh 67.7 | Alpha artifact inactive
C[C@H](CO)N1C[C@H](C)[C@H](CN(C)S(=O)(=O)c2cn(C)cn2)Oc2ccc(NC(=O)CCN3CCOCC3)cc2CC1=O	none (no result: N-glyco inh, Shn3 3UTR inh, EBV LMP1 NFkB, PAX8 reporter, NSD2 inh)
CC(C(=O)O)N1C(=O)/C(=C/C=C/c2ccco2)SC1=S (stereo not drawn)	NSD2 inh 176.3 (no result: HIV Env fusion, PAX8 reporter) | Alpha artifact 4.35µM
Cc1noc(C)c1NC(=O)N[C@H]1C=C[C@H](CC(=O)N2CCCCC2)O[C@@H]1CO	none (no result: N-glyco inh, Shn3 3UTR inh, EBV LMP1 NFkB, NSD2 inh)
CC[n+]1c(/C=C/Nc2ccccc2)oc2ccccc21	NSD2 inh 80.7 (no result: PAX8 reporter) | Alpha artifact inactive
C/C(=C\C(=O)c1cccnc1)Nc1ccc(O)cc1	NSD2 inh 77.7 (no result: PAX8 reporter) | Alpha artifact inactive
O=S(=O)(Nc1nc(-c2ccco2)c(-c2ccco2)s1)c1ccc(F)cc1F	NSD2 inh 100 | Alpha artifact inactive
CCN(C(=S)Nc1ccc(C(C)=O)cc1)C1CCCCC1	NSD2 inh 53 | Alpha artifact inactive
CCOc1cc(N2CCOCC2)c(OCC)cc1NC(C)C(=O)N1CCN(CC)CC1 (stereo not drawn)	NSD2 inh 90 | Alpha artifact inactive
CSCCC(NC(=O)c1ccccc1Cl)C(=O)NCC(c1ccc(F)cc1)N1CCOCC1 (stereo not drawn)	NSD2 inh 141 | Alpha artifact inactive
Cc1ccc(S(=O)(=O)Nc2cccc3c2O[C@H](CN(C)Cc2ccc(Oc4ccccc4)cc2)[C@@H](C)CN([C@H](C)CO)C3=O)cc1	none (no result: N-glyco inh, Shn3 3UTR inh, EBV LMP1 NFkB, NSD2 inh)
COCC(=O)N1CC(=O)N2[C@H](C1)[C@@H](c1ccc(Br)cc1)[C@@H]2CO	none (no result: N-glyco inh, Shn3 3UTR inh, EBV LMP1 NFkB, HIV Env fusion, NSD2 inh)
COCCCNC(=O)c1ccc2c3c(onc13)-c1ccccc1C2=O	NSD2 inh 53.3 (no result: HIV Env fusion, PAX8 reporter) | Alpha artifact inactive
O=C(NC1CCCc2ccccc21)c1ccccc1OC(F)F (stereo not drawn)	NSD2 inh 94.9 | Alpha artifact inactive
Cc1noc(C)c1S(=O)(=O)N(C)C[C@@H]1OCCCC[C@@H](C)Oc2ccc(NS(=O)(=O)c3cccs3)cc2C(=O)N([C@@H](C)CO)C[C@H]1C	none (no result: N-glyco inh, Shn3 3UTR inh, EBV LMP1 NFkB, NSD2 inh)
Cc1cccc(N2NC(=O)/C(=C/c3ccc(-c4ccc(Cl)c(C(=O)O)c4)o3)C2=O)c1	NSD2 inh 76.3 | Alpha artifact inactive
C[C@H]1CN([C@@H](C)CO)C(=O)Cc2cc(NC(=O)c3ccncc3)ccc2O[C@H]1CN(C)Cc1ccc(C(=O)Nc2ccccc2N)cc1	none (no result: N-glyco inh, Shn3 3UTR inh, EBV LMP1 NFkB, NSD2 inh)
CC(C)CC#Cc1ccc2c(c1)O[C@@H](CN(C)C(=O)Nc1ccccc1F)[C@H](C)CN([C@H](C)CO)S2(=O)=O	none (no result: N-glyco inh, Shn3 3UTR inh, EBV LMP1 NFkB, PAX8 reporter, NSD2 inh)
N#CC1(NC(=O)CN2C(=O)c3ccccc3C2=O)CCCCC1	none (no result: HIV Env fusion)
C/[N+]([O-])=C1\Cc2ccccc2C1=O	NSD2 inh 61.0 (no result: HIV Env fusion, PAX8 reporter) | Alpha artifact inactive

Assay outcomes: PubChem BioAssay, Broad Institute
